Assay outcomes deposited in PubChem BioAssay by several laboratories.
CYP2C9 inhib = human CYP2C9 inhibition; P11712; CYP2C9 Supersomes, luciferin-H conversion, luminescence; inhibition, % at 5 µM; 96,000 compounds, 20% hits; AID 777;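 active means blocking of liver enzyme CYP2C9 beyond about 50% at 5 µM, limit read from the data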
Target sequence (P11712 whole entry, looked up): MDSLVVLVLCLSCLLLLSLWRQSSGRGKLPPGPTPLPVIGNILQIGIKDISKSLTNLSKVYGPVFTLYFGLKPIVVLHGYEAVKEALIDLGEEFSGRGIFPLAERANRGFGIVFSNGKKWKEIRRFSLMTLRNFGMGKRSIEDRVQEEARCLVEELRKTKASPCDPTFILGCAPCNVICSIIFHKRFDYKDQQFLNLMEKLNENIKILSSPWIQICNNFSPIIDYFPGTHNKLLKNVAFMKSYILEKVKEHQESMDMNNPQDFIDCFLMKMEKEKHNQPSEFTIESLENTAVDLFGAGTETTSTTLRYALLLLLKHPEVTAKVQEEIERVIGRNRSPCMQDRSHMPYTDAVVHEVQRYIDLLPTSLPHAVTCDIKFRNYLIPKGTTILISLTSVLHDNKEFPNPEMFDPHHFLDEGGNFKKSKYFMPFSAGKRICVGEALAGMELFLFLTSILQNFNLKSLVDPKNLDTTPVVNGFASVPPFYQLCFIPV
CYP2C19 activ = increases human CYP2C19 enzyme activity | P33261 | recombinant CYP2C19, luciferin-H EGE luminescence; hits give high values; 0 = fully inhibited enzyme, 1 = untreated enzyme | activation factor at 5 µM | 96,000 tested, under 10 active | AID 1025;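 active means activation factor of at least 2 at 5 µM in the primary screen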;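 further: 0 = wells with 2.5 mM tranylcypromine and 1 = vehicle-only wells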
CYP2C9 act = activators of human CYP2C9; P11712; recombinant CYP2C9, luciferin-H conversion, luminescence; hits give high values; factor 1 = untreated enzyme, 0 = blocked; activation factor at 5 µM; 96,000 compounds, 1.4% hits; AID 1024;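 active means activation factor of 2 or more for CYP2C9 at a 5 µM dose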;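 further: 0 = sulfaphenazole-blocked wells and 1 = vehicle-only wells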
CYP2C19 inhib = blocks human cytochrome P450 2C19; P33261; CYP2C19 Supersomes, luciferin-H EGE luminescence, 30 min; inhibition, % at 5 µM; 96,000 compounds, 21% hits;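 active means CYP2C19 inhibition above a set limit at 5 µM in the primary screen, cut at about 50% in these data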;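 further: plate controls were negative control wells for no effect and 2.5 mM tranylcypromine positive control for full effect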
Cav32 inh = inhibitors of human Cav3.2 T-type calcium channel; O95180; Cav3.2-expressing cells, Fluo-4 calcium fluorescence FDSS; hits give low values; B-score at 10 µM; 100,000 compounds, 4% hits;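 active means single-dose well whose peak fluorescence ratio is a statistical outlier from its plate by either plate-standardised score or position-corrected B-score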
The depositor's hits bear a star; . = no result shown. Hits are enriched below; roughly 27% of the tested compounds scored in any of these assays.

SMILES	CYP2C9 inhib	CYP2C19 activ	CYP2C9 act	CYP2C19 inhib	Cav32 inh
Cc1cc(C)c2c(c1)-c1cc(C)nn1C(c1cccnc1)N2 (configuration not stated)	.	.	.	.	-0.73
Clc1cccc(Cl)c1CN1CCN(c2ccccc2)CC1	38	0	0.6	95*	.
CC1=CC(=O)C2=C(C)CC(O)C3C(C)C(=O)OC3C12 (configuration not stated)	-15	1	1.1	-1	1.2
CCCCOCCCn1c(N)c(C(=O)OCCOC)c2nc3ccccc3nc21	52*	0.6	0.5	38	0.9
COC(=O)C(O)(c1cn(C)c2ccccc12)C(F)(F)F (configuration not stated)	-180	0.9	2.8*	6	0.26
CCC(=NCc1cccnc1)c1c(O)n(Cc2ccccc2)c(=O)[nH]c1=O	69*	0	0.3	95*	1.5
Cc1c(C(=O)N2CCC3(CC2)OCCO3)oc2ccccc12	-13	0	1.1	98*	0.03
c1ccc(-c2nnc(C3CC(c4cccnc4)=NO3)o2)cc1 (configuration not stated)	.	.	.	.	-1.4
COC(=O)C1=C(c2ccc(S(C)(=O)=O)cc2)C[C@@H]2CC[C@H]1N2C(=O)N1CCCCC1	.	.	.	.	2.3
COc1cccc(OC)c1C1=NCC(=O)Nc2c1oc1ccc(Br)cc21	65*	0.6	0.3	40	-4.2*
CCOC(=O)[C@@]1(C#N)[C@@H]2C=CC(C(N)=O)=CN2[C@@H](C(N)=O)[C@@H]1c1cccc(Cl)c1	59*	0.6	0.4	39	-0.14
Oc1ccc(/C=N/NP(=S)(c2ccccc2)c2ccccc2)cc1O	99*	0.1	0	90*	.
O=C(CCN1C(=O)COc2ccccc21)N1CCC2(CC1)OCCO2	-12	0.1	1.1	87*	0.81
Clc1ccccc1CN1CCN(c2ccccc2)CC1	41	0	0.6	99*	-0.023
Cc1nc2nc(SCC(=O)N3CCC4(CC3)OCCO4)nn2c(C)c1Cc1ccccc1	23	0.7	0.8	31	1.6
O=C1NC(=S)NC(=O)C1C/C=C/c1ccccc1	-1	1	1	-3	-0.016
Cc1sc2ncn(CC(=O)N3CCC4(CC3)OCCO4)c(=O)c2c1C	32	0.9	0.7	6	0.73
O=C1CC(=O)N(c2ccc3c(c2)OCO3)C(=O)N1	-19	1.2	1.2	-18	0.39
CCCCn1c(O)c(C(CC)=NCc2cc(OC)cc(OC)c2)c(=O)[nH]c1=O	94*	0.1	0.1	87*	-1.8
CCCCn1c(O)c(C(CC)=NCc2cccnc2)c(=O)[nH]c1=O	60*	0.1	0.4	91*	-0.77
CC(=NCc1cccnc1)c1c(O)n(-c2ccccc2)c(=O)[nH]c1=O	17	0.4	0.8	57*	0.054
CCOC(=O)CCCCCNC(=O)c1c(O)[nH]c(=O)[nH]c1=O	.	.	.	.	-0.02
CC(C)(C)c1ccc(O)c(CN2CCN(c3ccccc3)CC2)c1	22	0.8	0.8	22	0.51
O=c1[nH]c(=S)n(Cc2ccc(F)cc2)c(O)c1C=NCc1cccnc1	15	0.3	0.8	66*	.
COc1ccc(CCNCc2ccc(F)cc2)cc1OC	-16	0.5	1.2	52*	1.1
SMILES	CYP2C9 inhib	CYP2C19 activ	CYP2C9 act	CYP2C19 inhib	Cav32 inh
CC(=NCc1cccnc1)c1c(O)n(Cc2ccccc2)c(=O)[nH]c1=O	.	.	.	.	0.51
CCC(=NCCCn1ccnc1)c1c(O)n(Cc2ccccc2)c(=O)[nH]c1=O	97*	0.1	0	94*	0.35
CC(C)CCn1c(N)c(C(=O)OCC2CCCO2)c2nc3ccccc3nc21 (configuration not stated)	84*	0.4	0.2	63*	-1.7
O=C(C1CC(=O)N(c2ccc(F)c(Cl)c2)C1)N1CCC2(CC1)OCCO2 (configuration not stated)	-2	0.8	1	18	0.49
Cc1ccc(S(=O)(=O)NP(=O)(Oc2ccccc2)Oc2ccccc2)cc1	78*	0.9	0.2	13	-1.8
Clc1ccc(N2CCN(Cc3ccccc3Cl)CC2)cc1	-19	0.6	1.2	41	-0.44
O=c1c2ccccc2[nH]c(=S)n1-c1ccc2c(c1)OCO2	83*	0	0.2	97*	.
O=C1NC(=O)C2(C(=O)N1)C(c1ccc(F)cc1)NC(=S)NC2c1ccc(F)cc1 (configuration not stated)	-12	1.1	1.1	-8	-0.32
COc1ccc(C2NCc3ccccc3-n3cccc32)cc1 (configuration not stated)	15	0.5	0.8	50	-0.15
O=C1C2CCCN2C(c2cccc(Cl)c2)N1c1ccccn1 (configuration not stated)	5	0.9	1	13	0.034
